RE007 growth inh = less growth of the S. pombe RE007 Vpr strain. Potency, µM (doses to about 92.2 µM), for inactives: top-dose activity change, negative = less growth, hits mostly inhibitors. AID 651644. hit rate 0.21% among 360,000. S. pombe RE007 Vpr strain, BacTiter-Glo ATP luminescence, 24 h; active means well fitted falling curve with a large enough effect; inconclusive means small, poorly fitted or top-dose-only effect; inactive means no such curve, though single readings can be large or run the other way; further: nearly all actives have a fitted effect of over 50% in size
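Fission yeast RE007 carrying one integrated HIV-1 vpr copy, seeded at OD 0.01 in PMG+AL medium with 23 nL pinned compound. Grown 24 h at 30 degrees; viability read by BacTiter-Glo luminescence after 5 min.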
Tb PYK inh = T. brucei pyruvate kinase inhibition | TbPYK enzyme, Kinase-Glo Plus ATP luminescence, 45 min | AID 624173 | hit rate 0.12% among 410,000 | Potency, µM (highest dose often 76.8 µM), inactives show at the top dose activity, negative = inhibition, usual class: inhibitors | Q57TT1; further: nearly all actives have a fitted effect of over 50% in size
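T. brucei PYK with substrate was exposed to pin-transferred compounds across a concentration series, then started with 130 uM ADP (final). After 45 min at room temperature, Kinase-Glo Plus luminescence was read, normalized and curve-fitted.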
LmPK inhibitor = inhibitors of Leishmania mexicana pyruvate kinase | purified LmPK, Kinase-Glo ATP luminescence, 1 h | Potency, µM (top dose mostly 57.5 µM), for inactives: at the top dose activity change, negative = inhibition, usual class: inhibitors | hit rate 0.37% among 290,000
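ATP generated from ADP (0.1 mM) and PEP (0.5 mM) by 0.1 nM LmPK over 1 h at room temperature (pH 7.2 imidazole buffer) was detected by coupled luciferase luminescence. Values were normalized to uninhibited and no-enzyme wells.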
Giardia FBPA inh-1 = blocks Giardia fructose-bisphosphate aldolase activity; hit rate 0.71% among 290,000; purified Giardia FBPA; Potency, µM (top dose mostly 59.6 µM), without a hit: at the highest dose activity, negative = inhibition, hits mostly inhibitors; further: nearly all actives have a fitted effect of over 55% in size
Target sequence (A8B2U2 whole entry, looked up): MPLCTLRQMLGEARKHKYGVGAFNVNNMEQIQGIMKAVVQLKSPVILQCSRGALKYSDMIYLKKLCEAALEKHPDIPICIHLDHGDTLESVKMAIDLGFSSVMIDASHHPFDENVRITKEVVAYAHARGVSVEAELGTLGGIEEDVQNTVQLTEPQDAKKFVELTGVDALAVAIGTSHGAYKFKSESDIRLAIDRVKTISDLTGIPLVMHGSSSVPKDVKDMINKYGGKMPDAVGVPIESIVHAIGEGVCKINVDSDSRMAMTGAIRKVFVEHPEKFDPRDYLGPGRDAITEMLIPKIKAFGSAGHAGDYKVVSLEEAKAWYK
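Giardia FBPA (40 nM reagent) was preincubated 10 min at RT with compound (up to 57.5 uM final), then substrate plus GAPDH/TPI/NAD/arsenate coupling system with diaphorase/resazurin was added; resorufin fluorescence (525/598 nm) was read after 20 min.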
Giardia growth = Giardia lamblia growth inhibition; Potency, µM (doses to about 57.5 µM), inactives show at the top dose activity change, negative = inhibition, actives largely listed as inhibitors; hit rate 5% among 1,500; AID 2785; Giardia lamblia trophozoite growth inhibition; shares compounds with Giardia FBPA inh-1;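 further: trophozoites exposed to compound for 48 h at 37 °C; nearly all actives have a fitted effect of over 70% in size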
Mammalian tox = mammalian cytotoxicity of Giardia aldolase inhibitor hits; Potency, µM (highest dose often 57.5 µM), inactives show at the top dose viability change, negative = toxicity, hits mostly inhibitors; shares compounds with Giardia FBPA inh-1; AID 2786; hit rate 4% among 1,500; mammalian cell viability counter-screen, qHTS;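 further: Chinese hamster ovary cells used as mammalian cytotoxicity surrogate; viability measured as cellular ATP by luminescence; compound exposure lasted 48 h before reading; nearly all actives have a fitted effect of over 60% in size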
Giardia FBPA inh-2 = confirmation of Giardia fructose-bisphosphate aldolase inhibitors. shares compounds with Giardia FBPA inh-1. purified Giardia aldolase enzyme activity, qHTS. Potency, µM (highest dose often 57.5 µM), inactives show top-dose activity change, negative = inhibition, usual class: inhibitors. hit rate 5% among 1,500. AID 2787; further: nearly all actives have a fitted effect of over 45% in size
Rabbit aldolase = selectivity test for Giardia aldolase inhibitors: rabbit aldolase; shares compounds with Giardia FBPA inh-1; Rabbit muscle FBPA enzyme inhibition, selectivity counter-screen; Potency, µM (highest dose often 57.5 µM), inactives show top-dose activity, negative = inhibition, most hits filed as inhibitors; hit rate 4% among 1,500; further: nearly all actives have a fitted effect of over 60% in size
GAPDH counter = counter-screen for Giardia aldolase inhibitors: GAPDH coupling enzyme. Potency, µM (titrated, usually from 57.5 µM), for the others: at the highest dose activity change, negative = inhibition, usual class: inhibitors. hit rate 6% among 1,500. GAPDH coupling enzyme counterscreen, biochemical, qHTS. AID 2795. shares compounds with Giardia FBPA inh-1; further: nearly all actives have a fitted effect of over 55% in size
* = called active by the depositor; ? = inconclusive; . = no result shown; [ ] = remark or other dose. Sampled rows, rich in hits. Any-hit rate of the full collection: about 0.95%. Unless noted, the call rests on the fitted dose curve; in most records, active means well fitted curve in the direction sought with a large enough effect; inconclusive means small, poorly fitted or top-dose-only effect, or another doubt; inactive means no such curve, though single readings can be large; an effect the other way counts as inactive or inconclusive. On the % scale 0 is the no-effect control and ±100 the full control effect; potency means the concentration at half of the fitted maximal effect.

SMILES	RE007 growth inh	Tb PYK inh	LmPK inhibitor	Giardia FBPA inh-1	Giardia growth	Mammalian tox	Giardia FBPA inh-2	Rabbit aldolase	GAPDH counter
COc1ccc(-c2cn3c(n2)sc2cc(C(=O)NCc4ccccc4)ccc23)cc1	.	0%	.	.	.	.	.	.	.
O=C(Nc1c2c(nc3ccccc13)CCCC2)c1ccccc1Cl	-4%	0%	1%	3%	.	.	.	.	.
CCN(CC)C(=O)c1sc2c(c1C)c(=O)n(-c1ccc(OC)cc1OC)c(=O)n2CC(=O)c1ccc(Cl)cc1	.	3%	.	.	.	.	.	.	.
COc1ccc(CC(=O)NCCc2sc(-c3ccc(Cl)cc3)nc2C)cc1OC	.	4%	.	.	.	.	.	.	.
O=c1oc2c(O)c(O)cc3c(=O)oc4c(O)c(O)cc1c4c23	5%	-11%	8%	2µM*	15%	4%	?	?	?
Cc1cc(O)c(C(C)C)cc1N=Cc1cc([N+](=O)[O-])ccc1O	-17%	-17%	3%	?	18%[38.3 µM]	?	9.2µM*	13µM*	16µM*
CCOC(=O)CNC(=O)O[C@@H]1C(=O)c2cc(Br)ccc2O[C@H]1c1cccc(OC)c1	.	.	.	-4%	.	.	.	.	.
CC(=O)Nc1ccc2sc(NC(=O)CN3CCOCC3)nc2c1	5%	-3%	5%	4.5µM*	?	-17%	7%	10%	0%
NC(=S)c1cn(C2OC(CO)C(O)C2O)c2ncnc(N)c12 (stereo unspecified)	5%	-28%	-4%	14µM*	-2%	?	12%	16%	-3%
Cc1ccc(NC(=S)c2ccccc2)cc1	-7%	5%	2%	-11%	.	.	.	.	.
COC(=O)C1=C(C(=O)OC)[C@@H]2Nc3ccccc3[C@@]23C[C@@H](C(=O)OC)N(S(=O)(=O)c2ccc(C#N)cc2)C3=N1	.	.	-6%[11.5 µM]	3%[12.9 µM]	.	.	.	.	.
COc1ccc(/C=N/NC2=NS(=O)(=O)c3ccccc32)cc1OC(C)=O	3%	16%	2%	3.5µM*	12%[38.3 µM]	-4%	?	7%	3%
COc1cc(OC)c(NC2=CC(=O)C(=O)c3ccccc32)cc1Cl	-14%	-2%	-1%	?	22µM*	21µM*	12µM*	13µM*	15µM*
O=c1ccc2c(-c3ccccc3)c3ccc(O)cc3oc-2c1	6%	8%	-5%	14µM*	?	5%	-23%	-5%	-9%
O=[N+]([O-])c1ccccc1/C=C/CN1CCSCC1	3%	17%	-1%	16µM*	?	19%	-1%	13%	-4%
Cc1nnc(NC(=O)CN2CCN(Cc3ccccc3)CC2)s1	-13%	6%	0%	6.3µM*	14%[10.4 µM]	6%	3%	14%	0%
COc1ccc(OC)c(/C=N/NC2=NS(=O)(=O)c3ccccc32)c1	-7%	-13%	0%	16µM*	-17%[10.4 µM]	-4%	1%	8%	10%
N#C/C(=N/Nc1ccc(OC(F)(F)F)cc1)C(N)=S	28%	-3%	-5%	0%	.	.	.	.	.
O=C1C[C@@H](O)[C@@H](O)[C@H]2[C@@H]3C(=O)N(C4CCCCC4)C(=O)[C@@H]3CC[C@H]12	.	.	.	-3%[12.9 µM]	.	.	.	.	.
NC(=S)N=Nc1ccc(NN=C(N)N)cc1	-20%	?	-6%	10µM*	22%	-3%	?	?	?
c1ccc([C@H]2CNCc3ccccc32)cc1	.	.	.	4%	.	.	.	.	.
O=C(C1=C(c2ccccc2)C(=O)c2ccccc2C1=O)c1ccccc1	-21%	3%	0%	?	.	.	.	.	.
CCOC1C(=O)NC(=O)N1Cc1ccccc1 (stereo unspecified)	14%	5%	-1%	28µM*	11%	-7%	13%	10%	5%
CCc1cnc2c(c1SCC(=O)N1CCCCC1)c(=O)n(C)c(=O)n2C	.	-6%	.	.	.	.	.	.	.

Bioassay records (PubChem BioAssay)
